Screening results (PubChem BioAssay)
MARV entry inh: qHTS for inhibitors of binding or entry into cells for Marburg Virus; Marburg virus pseudotyped entry inhibition, cell reporter; Potency, µM (doses to about 37.8 µM), for the others: top-dose activity change, negative = inhibition, most hits filed as inhibitors; 300,000 compounds, 1.8% hits; calls by dose curve; tested in HEK293 cells
LASV entry inh: qHTS for Inhibitors of binding or entry into cells for Lassa Virus | Lassa virus pseudotype entry inhibition, cell reporter | 300,000 compounds, 1.2% hits | Potency, µM (titrated, usually from 37.9 µM), inactives show at the highest dose activity change, negative = inhibition, most hits filed as inhibitors; calls by dose curve; tested in HEK293 cells; note: nearly all actives have a fitted effect of over 50% in size
Vaccinia Venus: qHTS for Stage-Specific Inhibitors of Vaccinia Orthopoxvirus: Venus Reporter Primary qHTS | Vaccinia virus Venus reporter expression, fluorescence | Potency, µM (top dose mostly 36.5 µM), inactives show top-dose activity change, negative = inhibition, usual class: inhibitors | 330,000 compounds, 0.46% hits | AID 720580, 2013; calls by dose curve; tested in A549 cells; note: nearly all actives have a fitted effect of over 30% in size
Vaccinia mCherry: qHTS for Stage-Specific Inhibitors of Vaccinia Orthopoxvirus: mCherry Reporter Primary qHTS; Vaccinia virus mCherry reporter infection, fluorescence; Potency, µM (highest dose often 36.5 µM), without a hit: top-dose activity change, negative = inhibition, usual class: inhibitors; 310,000 compounds, 0.63% hits; AID 720579, 2013; calls by dose curve; tested in A549 cells; note: nearly all actives have a fitted effect of over 35% in size
The depositor's hits bear a star; i = inactive; ? = inconclusive; / = no result given; ! = a repeat was not active; [ ] = remark or other dose. An excerpt weighted towards active compounds, which were near 2.5% of everything screened. % is set by controls: 0 for no effect and ±100 for the full control effect; potency is the fitted concentration of half-maximal effect.

SMILES	MARV entry inh	LASV entry inh	Vaccinia Venus	Vaccinia mCherry
O=C(Nc1cccc(Cl)c1)c1ccc(OC(=S)N2CCOCC2)cc1	-21.5%[46.1 µM]	0.2%	-13.9%	-12.1%
C=CCOc1ccc(/C(O)=C2\C(=O)C(=O)N(CCCN3CCOCC3)[C@H]2c2ccc(OC)cc2)cc1	14.8%	/	/	/
Cc1nn2c(NCCCN(C)C)c3c(nc2c1-c1ccccc1)CCC3	-23.5%	-15.4%	-14.0%	-14.9%
CC(C)(C)c1ccc(/C=N/NC(=O)CN2CCS(=O)(=O)CC2)cc1	14.0%[46.1 µM]	-0.5%[46.1 µM]	-13.0%	i
O=C(O)c1cccc(NC(=O)c2cc(NC(=O)c3ccccc3)cc(NC(=O)c3ccccc3)c2)c1	8.0%[46.1 µM]	-11.0%[46.1 µM]	-5.1%	-28.4%
CCN(CC)CCn1c2ccccc2c(=O)c2c(O)ccc(O)c21	23.5%	?	-7.8%	i
CCOc1ccc(N/C(SCc2cccc([N+](=O)[O-])c2)=C(/C#N)C(N)=O)cc1	-1.2%[46.1 µM]	-18.9%	-12.1%	-19.7%
CN(C)c1ccc(/C=N/NC(=O)c2ccccc2Cl)cc1	?	?	-21.1%	-4.9%
CN(CC(=O)O)c1ccc(C=O)cc1	/	/	-20.6%	-4.9%
COc1ccc(N(C)S(=O)(=O)c2cccc(C(=O)Nc3ccc4c(c3)OCCO4)c2)cc1	10µM*	?	-17.9%	i
COc1ccc(N2C(=O)[C@@H]3C[C@H]2CN3Cc2cccn2-c2ccc(Cl)cn2)c(C)c1	/	/	0.3%	-6.9%
CN(C)S(=O)(=O)N1CCN(C(=O)c2ccc3c(c2)OCO3)CC1	3.1%[46.1 µM]	12.8%	-6.2%	-18.2%
COC(=O)c1cc(CNC(=O)c2ccncc2)cc(NC(=O)c2ccccc2Cl)c1	/	/	-8.5%	-5.6%
O=C(CCCN1CCC(O)(c2ccc(Cl)cc2)CC1)c1ccc(F)cc1	10.3µM*	?	-18.4%	-2.3%
CCN(CC)C(=O)[C@H]1C[C@H](CC(=O)NC/C=C(\C)CCC=C(C)C)C(=O)N2CCc3c([nH]c4ccc(Cl)cc34)[C@]12C	/	/	-24.2%	-1.7%
COc1ccc(C(=O)c2c(C(F)(F)F)oc3c2C(=O)c2ccccc2C3=O)cc1OC	2.82µM*	2.51µM*	5.62µM*	/
C/C(=N\Nc1nc2ccccc2s1)c1cccs1	?	6.51µM*	-20.5%	-22.6%
CCN(CC)S(=O)(=O)c1cccc(-c2nnc(SCc3nc4ccccc4s3)o2)c1	?	?	28.2µM*	/
COc1ccc(OC[C@H]2CN3[C@H](c4ccc(Br)cc4)[C@H](C)CC[C@H]3C(=O)O2)cc1	-7.5%[14.2 µM]	/	/	/
Cc1ncc2c(c1CNC(=O)c1cncs1)CCN(C(=O)c1csc(-c3cccs3)n1)C2	/	/	10.6%	-4.5%
CC1=CC(C)(C)N(S(=O)(=O)c2ccc(C)cc2)c2cc(C)ccc21	2.59µM*	?	?	?
Cc1sc2ncnc(N3CCC(C(=O)Nc4ccc(Cl)cc4Cl)CC3)c2c1C	-8.1%	3.8%	-18.8%	-1.4%
CCNc1nc(NC(C)(C)C)nc(N2CCCC2)n1	3.16µM*	?	-25.7%	-13.3%
Cc1cccc(-c2nnc(SCCC(=O)N3CCOCC3)o2)c1	3.0%	?	-18.6%	-16.8%
CCOc1ccc(NS(=O)(=O)c2cnc(Cl)c(Cl)c2)cc1	?	?	12.6µM*	?
SMILES	MARV entry inh	LASV entry inh	Vaccinia Venus	Vaccinia mCherry
CCN(C(=O)C1=COCCO1)c1nc2c(C)cccc2s1	?	?	-6.0%	?
CC(=O)c1ccc(NC2=C(N3CCOCC3)C(=O)c3ccccc3C2=O)cc1	?	?	-19.4%	-8.3%
Cn1c(=O)c2c(nc(CN3CCN(c4ccccc4F)CC3)n2Cc2ccccc2F)n(C)c1=O	-1.1%[46.1 µM]	-23.8%[46.1 µM]	-21.9%	-22.8%
O=c1[nH]c(=O)n([C@H]2C[C@H](O)[C@@H](CO)O2)cc1/C=C/Br	-38.7%	/	/	/
COc1ccc(CN(CCN(C)C)c2ccccn2)cc1	15.8µM*!	-15.4%	-6.0%	-12.6%
COc1ccc(Cn2c(-c3ccc(OC)cc3)n[nH]c2=S)cc1	-0.4%[46.1 µM]	?	-3.9%	-1.1%
Cc1cc(NC2CCCCC2)nc(NCc2ccccc2)n1	11.6µM*	23.1µM*	/	/
CC1CCC/C(=C\Nc2ccc(O)cc2)C1=O (stereo not given)	17.2%	-0.7%	/	/
COc1cccc(CNc2nc3ccccc3n2CCN2CCCCC2)c1OC	11.2µM*	?	-19.2%	-12.7%
CCN(c1ccccc1)S(=O)(=O)c1cc(C(=O)Nc2ccc(Br)cc2)ccc1F	?	11.6µM*	12.6µM*	14.1µM*
CCCCCCCCOC(=O)c1cc([N+](=O)[O-])c(Sc2ncnc3nc[nH]c23)c([N+](=O)[O-])c1	?	11.2µM*	-28.8%	-5.5%
C[C@@H]1CN(Cc2ccc3c(c2)CN(C(=O)CCc2nc4ccc(F)cc4[nH]2)CCO3)C[C@H](C)O1	/	/	5.7%	-7.9%
COc1ccccc1C1N=C(Nc2nc3ccccc3o2)NC2=C1C(=O)CC(C)(C)C2 (stereo not given)	/	/	-14.3%	i
Cc1ccccc1NC(=S)N(CCN(C)C)C(C)c1ccccn1 (stereo not given)	5.5%	16.9%	-6.0%	-23.5%
Cc1ccc(N(C)S(=O)(=O)c2cccc(C(=O)Nc3nc4ccccc4[nH]3)c2)cc1	11.6µM*	16.4µM*	?	-22.7%
COc1ccc(CN2CCOc3ccc(C(O)c4cccnc4)cc3C2)c(F)c1 (stereo not given)	/	/	-9.1%	-13.8%
N=c1nc2n(cc1F)C1OC(CO)C(O)C1O2 (stereo not given)	-23.8%	-21.3%[46.1 µM]	?	5.62µM*
C=CCc1ccc(OC)cc1	/	/	3.98µM*!	2.24µM*!
Cc1ccc(C(=O)N(Cc2cc3cccc(C)c3nc2N2CCC(O)CC2)C2CC2)cc1	/	/	-22.5%	-23.3%
CN(C)c1ccc(/C=C/c2ccnc3ccc(Cl)cc23)cc1	/	/	5.6%	37.5%
CCc1ccc2oc(-c3ccc(C)c(NC(=O)COc4ccccc4Cl)c3)nc2c1	/	/	-10.7%	-10.7%
COc1ccc(C(F)(F)F)cc1N/C=C\c1nnnn1-c1ccccc1	-3.9%	4.1%	/	/
C=CC1CN2CCC1CC2[C@@H](OC(=O)c1ccc(OC)cc1)c1ccnc2ccccc12 (stereo not given in full)	11.2µM*	?	-16.8%	-27.5%
Cc1ccc(S(=O)(=O)NCC(=O)N(c2ccccc2)C(C(=O)NCc2ccccc2)c2ccco2)cc1 (stereo not given)	20µM*	?	?	-10.2%
COc1cccc(CNC(=O)c2cc3oc4ccccc4c3n2C)c1OC	?	5.62µM*	-14.1%	-19.1%[1.46 µM]
SMILES	MARV entry inh	LASV entry inh	Vaccinia Venus	Vaccinia mCherry
N#Cc1ncc(N=Cc2ccc(N(CCCl)CCCl)cc2)s1	0.794µM*	0.708µM*	-20.9%	?
CC(=NNc1nc2ccccc2s1)c1ncccn1	?	1µM*	19.2%	1µM*
O=c1c2ccccc2nc(/C=C/c2ccc([N+](=O)[O-])o2)n1CCCO	2µM*	4.47µM*	?	?
COc1ccc(C(c2c(NC(=O)c3ccco3)sc(C)c2C)N2CCOCC2)cc1 (stereo not given)	-16.0%	?	-9.7%	-9.8%
Cc1cccc(Nc2n[nH]c(C)c2[N+](=O)[O-])c1	12.6µM*	?	-26.3%	-23.1%
N#CC1=C2SCC(O)(c3ccccc3)N2C(=O)CC1c1cccs1 (stereo not given)	0.0326µM*!	?	/	/
Cc1nc(NCC(=O)c2c[nH]c3ccccc23)sc1C	/	/	-26.5%	-21.1%
O=C(N/N=C/c1cc(Br)ccc1OC(=O)c1ccc(Br)cc1)c1ccncc1	1µM*	5.62µM*	?	4.47µM*
